Source: PubChem BioAssay AID1053173 (Broad Institute, 2014)
In all, about 1,500 compounds went through this assay and about 390 (26%) were called active. How the calls were made is not given here. These entries were drawn from the full list. Measured potencies and affinities stand elsewhere.

biological target: Histone-lysine N-methyltransferase NSD2 (Homo sapiens) (UniProt O96028); assay: blockers of NSD2 H4 peptide methylation – biochemical, AlphaScreen, cherry-picked samples, dose response (AID 1053173); conditions: 120 min; series mostly up to 10 µM
Sequence (O96028 whole entry, looked up): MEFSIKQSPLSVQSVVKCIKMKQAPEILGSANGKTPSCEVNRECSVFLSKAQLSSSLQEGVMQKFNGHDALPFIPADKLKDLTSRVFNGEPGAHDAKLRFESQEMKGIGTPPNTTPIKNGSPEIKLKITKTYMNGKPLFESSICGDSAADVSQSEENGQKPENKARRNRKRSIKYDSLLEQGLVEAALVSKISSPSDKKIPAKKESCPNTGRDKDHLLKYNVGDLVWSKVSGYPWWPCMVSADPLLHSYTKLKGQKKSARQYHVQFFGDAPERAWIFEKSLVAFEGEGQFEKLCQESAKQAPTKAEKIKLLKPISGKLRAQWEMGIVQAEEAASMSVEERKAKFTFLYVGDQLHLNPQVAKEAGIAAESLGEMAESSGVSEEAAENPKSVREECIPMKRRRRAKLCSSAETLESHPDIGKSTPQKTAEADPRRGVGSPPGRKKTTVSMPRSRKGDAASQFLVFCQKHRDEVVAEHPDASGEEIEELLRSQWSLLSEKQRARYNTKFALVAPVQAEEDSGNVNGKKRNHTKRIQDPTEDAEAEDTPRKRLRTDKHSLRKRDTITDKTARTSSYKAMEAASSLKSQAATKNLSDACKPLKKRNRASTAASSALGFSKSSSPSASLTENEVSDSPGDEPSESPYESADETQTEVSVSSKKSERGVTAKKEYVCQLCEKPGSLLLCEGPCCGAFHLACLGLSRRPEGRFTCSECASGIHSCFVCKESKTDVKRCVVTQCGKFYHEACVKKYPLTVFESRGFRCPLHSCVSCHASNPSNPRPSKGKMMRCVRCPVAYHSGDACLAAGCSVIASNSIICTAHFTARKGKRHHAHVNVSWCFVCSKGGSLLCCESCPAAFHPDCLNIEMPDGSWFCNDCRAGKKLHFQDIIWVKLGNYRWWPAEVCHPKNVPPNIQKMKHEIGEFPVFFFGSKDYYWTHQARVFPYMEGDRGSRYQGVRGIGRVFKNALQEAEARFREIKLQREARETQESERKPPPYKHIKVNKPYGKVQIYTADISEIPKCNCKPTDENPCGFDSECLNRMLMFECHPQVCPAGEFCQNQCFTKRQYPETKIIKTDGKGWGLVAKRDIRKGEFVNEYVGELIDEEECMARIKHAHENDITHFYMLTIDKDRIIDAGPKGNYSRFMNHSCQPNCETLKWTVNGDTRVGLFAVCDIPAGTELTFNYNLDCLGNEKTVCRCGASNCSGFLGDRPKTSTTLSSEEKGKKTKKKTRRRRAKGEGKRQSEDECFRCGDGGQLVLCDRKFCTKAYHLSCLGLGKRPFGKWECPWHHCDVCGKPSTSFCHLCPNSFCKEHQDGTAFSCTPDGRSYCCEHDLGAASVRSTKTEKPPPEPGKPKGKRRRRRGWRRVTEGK

outcome, inactive:
Cc1cccc(N2CCN(S(=O)(=O)c3c(C)nc4scc(C)n4c3=O)CC2C)c1 (stereo not drawn)
O=C(Nc1cc(S(=O)(=O)Nc2ccccc2F)ccc1Cl)c1ccc(F)cc1F
CC1CC(C)CN(C(=O)C2CCN(S(=O)(=O)c3cccs3)CC2)C1 (stereo not drawn)
Cn1c(=O)c2c(nc(CN3CCc4ccccc4C3)n2CCc2ccccc2)n(C)c1=O
Cc1ccccc1-n1nc(C)c2c1N=C1C(Cl)=CC(Cl)=CN1C2c1ccc(C(=O)O)cc1 (stereo not drawn)
CC(C)N(Cc1ccccc1)C(=O)C1CCCN(c2ncnc3c2nc2n3CCCCC2)C1 (stereo not drawn)
COc1ccc(NC(=O)c2ccc(F)c(F)c2)c2ccccc12
c1ccc(-c2cc(-c3ccccc3)n3ncnc3n2)cc1
COCCNC(=O)Cc1c(C)c2c(cc(C)c3c(C)coc32)oc1=O
CC1CCN(C(=O)CN(Cc2ccc(Cl)cc2)S(C)(=O)=O)CC1
CCc1ccccc1NC(=O)CSc1nc2n[nH]c(C)c2c(=N)n1-c1cccc(OC)c1
CC(NC(=O)COC(=O)c1ccc([N+](=O)[O-])s1)c1ccccc1 (stereo not drawn)
CSc1ccccc1NC(=O)CN(C)C(=O)COc1ncnc2ccccc12
COCCOC(=O)C1=C(C)NC(C)=C(C(=O)OC(C)C)C1c1cccc([N+](=O)[O-])c1 (stereo not drawn)
Cc1nnc(N/N=C/c2ccc(-c3ccccc3F)o2)n1N
Nn1cnnc1N/N=C\c1ccc(-c2ccccc2[N+](=O)[O-])o1
CC(C)c1ccc(NC(=S)N2CCCC(c3ccc(F)cc3)=N2)cc1
Cc1ccc(NC(=S)N2CCC(NC(=O)c3cccc(F)c3)CC2)cc1
COc1ccc(S(=O)(=O)N2CCCC(C(=O)NCCCn3ccnc3)C2)cc1OC (stereo not drawn)
CC1CN(c2nc3c(c(=O)n(Cc4ccc(Cl)cc4)c(=O)n3C)n2C)CC(C)O1 (stereo not drawn)
O=c1c2c(n3cnnc3n1-c1ccccc1)-c1ccccc1CC21CCCC1
N#Cc1cc(-c2ccccc2)nnc1Oc1ccccc1Cl
CCN(CC)S(=O)(=O)c1ccc(-c2cn3cc(Cl)ccc3n2)cc1
COc1ccc(C(=O)N(Cc2cccs2)C2CCS(=O)(=O)C2)cc1 (stereo not drawn)
CCOC(=O)Nc1cc(C(=O)OC)ccc1C
O=C(Nc1ccc(Br)cc1)c1ccc(-n2cnnn2)cc1
Cc1cc(C(=O)COc2cccc(-n3cnnn3)c2)c(C)n1-c1ccccc1
O=C(C1CC1)N1CCc2[nH]c3ccccc3c2C1
C=CCn1c(N)c(C(=O)NCC2CCCO2)c2nc3ccccc3nc21 (stereo not drawn)
COc1ccccc1NC1C=CS(=O)(=O)C1 (stereo not drawn)
CC1CCCC(C)N1C(=O)COC(=O)c1ccc([N+](=O)[O-])o1 (stereo not drawn)
COc1ccccc1NC(=O)c1ccccc1NS(=O)(=O)N1CCCC1
O=C1ON=C(c2ccccc2)/C1=C/c1ccc(O)cc1
CCN1CCc2nc3ccccc3c(C(=O)Nc3ccc(NC(C)=O)cc3)c2C1
Nc1nc(Nc2ccccc2F)nc(NCCO)c1[N+](=O)[O-]
CCCCn1c(=O)[nH]c2nc3cc(N)ccc3nc2c1=O
COc1ccc(C(=O)NCc2nnc(SCC(=O)Nc3cc(C)cc(C)c3)o2)cc1OC
Cc1nnc(N/N=C/c2ccccc2O)n1N
COc1ccc(/C=N/Nc2nnc(C)n2N)cc1OC
CN(C)S(=O)(=O)c1ccc(NC(=O)CCNC(=O)c2ccco2)cc1
CC(=O)c1cccc(NC(=O)CC2CCCC2)c1
Cc1nc2ccc(S(=O)(=O)N3CCCCC3)cc2s1
CC(=O)NCCN1C(=O)C2C3c4ccccc4C(c4ccccc43)C2C1=O (stereo not drawn)
CCOC(=O)c1sc2nc(C)nc(NC3CCC(O)CC3)c2c1C (stereo not drawn)
CCCCC(=O)OCc1cn(-c2ccc(Cl)cc2)nn1
Cc1cccc(NC(=O)C2CCN(C(=O)NCc3ccccc3)CC2)c1C
CN1C(=O)C(CCC(=O)O)NC1=S (stereo not drawn)
Cc1cccc(NC(=O)CSCC(=O)NCc2cccc(C(F)(F)F)c2)c1
O=C(O)c1cc(-c2ccco2)nn1-c1ccc(Cl)cc1
O=C(NCCCO)c1ccc2nc(-c3ccco3)c(-c3ccco3)nc2c1
O=C1CCN(Cc2ccccc2)N1
COc1ccc2c(c1)Cc1sc(NC(=O)c3cccs3)nc1-2
COc1ccc(C(=O)OCC(=O)Nc2c(C)n(C)n(-c3ccccc3)c2=O)cc1
O=Nc1ccc(O)c2ncccc12
Cc1ccc(C#N)c(SCc2ccccc2F)n1
O=c1[nH]c(NCCO)c(N=Cc2ccccc2)c(=O)[nH]1
COc1ccc(C2CCc3cc4c(cc3C2=NOC(C)=O)OCO4)cc1OC (stereo not drawn)
Cc1cc(C)n(CC(O)COc2c(C)cccc2C)n1 (stereo not drawn)
O=C(CN1CCOCC1)NCCNC(=O)CN1CCOCC1
CCNC(=O)C1(C)CCCN(C(=O)c2ccc3ccccc3n2)C1 (stereo not drawn)
NC(=O)COC(=O)c1ccc(Cl)c(S(=O)(=O)N2CCN(c3ccc(F)cc3)CC2)c1
COc1cc(NC(=O)c2ccccc2)c(OC)cc1NC(=O)CSc1[nH]c(=O)cc(C)c1C#N
Cc1ccc(CC(=O)Nc2nncs2)cc1
CCc1sc(C(=O)Nc2nc(C)cs2)cc1C
Cc1ccc2cccc(OCc3ccc(Br)cc3)c2n1
CC(Nc1ccc2ccccc2c1)C(=O)N/N=C/c1ccncc1 (stereo not drawn)
Cc1sc2nc[nH]c(=S)c2c1-c1ccccc1
O=c1[nH]nc(Br)c(=O)n1C(c1ccccc1)c1ccccc1
O=C(CSc1nccn1-c1ccc(F)cc1)NCc1ccc(F)cc1
Cc1cccc2c(=O)c(C(=O)NCc3ccc(F)cc3)c[nH]c12
CN(Cc1nc2ccccc2c(=O)[nH]1)C(=O)c1cc2c(s1)CCCCC2
O=C(O)COc1ccccc1/C=N/Nc1ccc(S(=O)(=O)Nc2ccc(Cl)cc2)cc1[N+](=O)[O-]
COc1ccc(CCC(=O)Nc2ccc(S(=O)(=O)Nc3nccc(C)n3)cc2)cc1
Cc1cc(NS(=O)(=O)c2ccc(NC(=O)CSc3nnc(-c4ccncc4)n3Cc3ccco3)cc2)nc(C)n1
O=C(/C=C/c1ccco1)N(c1ccccn1)c1ccccn1
O=C(NNC(=S)Nc1ccccc1)c1ccco1
O=C(Nc1ccccc1C(=O)O)c1cncc(Br)c1
Cn1c(N)c(C#N)c2c(c1=S)CSC(C)(C)C2
CCN(C(=O)/C=C/c1ccc2c(c1)OCO2)c1ccccc1
CC(=O)Nc1ccc(S(=O)(=O)NCCSCc2c(Cl)cccc2Cl)cc1
NS(=O)(=O)c1ccc(N/N=C/c2ccc(O)c(O)c2O)c([N+](=O)[O-])c1
CCCCn1c(Cn2nc(C(=O)O)c3ccccc3c2=O)nc2cc(S(N)(=O)=O)ccc21
CCOC(=O)c1nnn(-c2nonc2OC)c1-c1ccccc1
N#Cc1c2nc3ccccc3nc2n2cc(NC(=O)c3ccc(F)cc3)ccc12
C=CCn1c(NS(=O)(=O)c2ccccc2)c(S(=O)(=O)c2ccc(C)cc2)c2nc3ccccc3nc21
CCCCn1c(NS(=O)(=O)c2ccccc2)c(S(=O)(=O)c2ccc(C)cc2)c2nc3ccccc3nc21
N#Cc1c(N)n(-c2ccc(C(=O)O)cc2)c2nc3ccccc3nc12
COc1ccccc1N1CCN(C2CCN(C(=O)c3cccc(F)c3)CC2)CC1
Cc1cccc(NCCNc2cccc(C)c2)c1
COc1cnc(-c2ccccn2)nc1Oc1cccc(C(F)(F)F)c1
COc1cccc(CNC(=O)CSc2nnc3c(n2)[nH]c2ccccc23)c1
CCOc1ccc(S(=O)(=O)N2CCCC(C(=O)NCCN3CCOCC3)C2)cc1Cl (stereo not drawn)
CNC(=O)COC(=O)/C=C/c1cccs1
Cc1ccc(S(=O)(=O)N2CCC(NC(=O)c3cccnc3)CC2)cc1Cl
COc1cccc(C(C(=O)NC2CCCC2)N(C(=O)c2csnn2)C2CC2)c1 (stereo not drawn)
CCc1c(C)nc2ncnn2c1Nc1ccc(C)cc1
Nc1nc(COC(=O)c2ccco2)nc(Nc2ccccc2)n1
COc1ccccc1N1CCN(S(=O)(=O)CCNC(=O)c2ccc(Br)o2)CC1
CCCCn1nnc(NC(=O)c2ccco2)n1
CCC(=O)N1CCN(c2ccc(Cl)cc2NC(=O)c2ccc(Br)o2)CC1
Cc1cc(C)n(-c2nc(NCC(C)O)c3c4c(sc3n2)COC(C)(C)C4)n1 (stereo not drawn)
CC(=O)C1=C(O)C(=O)N(CCc2c[nH]c3ccccc23)C1c1ccco1 (stereo not drawn)
Oc1cccc2c(NC(=S)Nc3ccc(OC(F)F)cc3)cccc12
COc1ccc(-c2nnc(SCC(=O)c3ccc(O)cc3O)o2)cc1
CCCc1cc(=O)[nH]c(SCc2cc(=O)oc3cc(C)c(C(C)C)cc23)n1
CC(=O)c1ccc(N2CCN(C(=O)[C@H](C)NC(=O)c3ccccc3Cl)CC2)cc1
COc1cc(-c2nnn(Cc3ccccc3C)n2)cc(OC)c1OC
O=C1Nc2cc(C(=O)N3CCC(N4CCCCC4)CC3)ccc2S/C1=C\c1ccccc1
CCCc1[nH]n(-c2nc3ccccc3s2)c(=O)c1C=NCCCN(CC)CC
O=C(CSc1ccc(-c2cccnc2)nn1)N1CCCC1
CCn1c(-c2cc3c(C(F)(F)F)nn(C)c3s2)n[nH]c1=S
Cc1ccc(Sc2ncccc2C(N)=O)cc1
Cc1cc(C)cc(NC(=O)C2C3C=CC4(O3)C2C(=O)N(CCCN2CCCC2)C4C(=O)NC2CCCC(C)C2C)c1 (stereo not drawn)
CCOC(=O)Cn1ncc(-c2ccccc2)c1N
Cc1cc(-c2ccc(C)c(S(=O)(=O)N3CCN(c4ccccn4)CC3)c2)on1
C/C(=C\C(=O)c1ccccc1)Nc1ccc(O)cc1
Clc1cccc(N2CCN(CCCN3CCN(c4ccccc4)CC3)CC2)c1
Fc1ccccc1NC(=S)Nc1cccc2cnccc12
